Among all 230,000 compounds or so, about 310 (0.13%) were called active. Another 2% or so got no clear call; they are omitted. For the sample, actives were picked, then their nearest neighbours and some compounds at random. A number with no mark means an inactive call. Calls follow the shape of the dose curve; as a rule, active = well fitted activation curve with a large enough effect; inconclusive = small, poorly fitted or top-dose-only effect; inactive = no such curve, though single readings can be large or run the other way.
Experiment: qHTS Multiplex Assay to Identify Dual Action Probes in a Cell Model of Huntington: Cytoprotection (ATP); also: nearly all actives have a fitted effect of over 45% in size;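 as to cytoprotection (ATP increase): toxic huntingtin expression switched on by the ecdysone agonist tebufenozide; % of control where 0% means no effect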
Conditions: PC12 HTT-Q103 induced, ATP luminescence, 40 h; series mostly up to 56.4 µM; cytoprotection (ATP increase): at the top concentration
Excerpt: NIH Chemical Genomics Center [NCGC]
NIH Molecular Libraries Probe Production centers Network [MLPCN]
Assay Submitter (PI): Wei Zheng
Huntington's disease is a neurodegenerative disorder caused by a trinucleotide repeat expansion in Exon 1 of the Huntingtin gene. The CAG trinucleotide encodes glutamine and polyglutamine expansions cause cell death in selective areas of the brain. Huntington polyglutamine repeats have the tendency to form aggregates which are observable in later stages of the disease. The exact nature of the aggregates, whether toxic, protective, or insignificant, is unclear.
A stable PC12 cell line containing a gene fusion of Exon 1 of the Huntingtin gene linked to GFP under the control of the inducible ecdysone promoter were used as the cell-based model of Huntington Disease for high throughput screening. Exon 1 of the Huntingtin gene contained an expansion of 103 polyglutamines (Q103) which, when expressed, caused cell death and distinct, bright GFP aggregates. The amount of cell death and the size and intensity of GFP aggregates increased over time and induction level. The cell death were quantified with a measurement of ATP content in the cells. A maximal 40-50% of cell death was observed when the Huntington gene was induced in this cell line.
We optimized this assay in a homogeneous 1536 well format. A quantitative high throughput screen (qHTS) was conducted on the PC12 cells which were induced to express the toxic fusion construct. Small molecules which prevented cell death were identified by using a luminescent ATP quantification method (Perkin Elmer's ATPlite).
PC12 cells stably containing a construct with an ecdysone inducible promoter expressing GFP fused to the exon 1 of HTTQ103 (Huntington protein which containing a 103 ployglutamine expansion) were used.
NCGC Assay Protocol Summary:
Sequence, Parameter, Description
1, Reagent, 5 uL 1500 cells/well 1536 TC treated White clear bottom plate
2, Compound, 23 nL Tebufenozide inducer (100 nM final) to all columns
3, Compound, 23 nL 40 uM to 0.5 nM Libraries
5, Reagent, 5 ul ATPLite cell death assay reagent
6, Detector, 4 sec integration with a Viewlux Luminescent
Media consisted of phenol red free DMEM + 5% equine serum (Hyclone # SH30072.03 ), 5% supplemented Bovine Calf Serum (Hyclone # SH30074.03 ), 1x pen/strep, no G418
Control columns: 1 = DMSO, 2= 2 uM teb dilns (1:1), 4 = 100 nM Teb inducer. Sample columns received 100 nM Teb.
Potency is read from the fitted curve at half-maximal effect.

Structure (SMILES) | cytoprotection (ATP increase) | Potency
c1ccc(CSc2ncnc3c2sc2nc(N4CCOCC4)c4c(c23)CCCC4)cc1 | -2.4% | 
C/C(Nc1ccc2oc(=O)ccc2c1)=C1/C(=O)CC2[C@@H]1C2(C)C (some centres undefined) | 17.8% | 
COC(=O)C1=C(C(=O)OC)[C@@H]2N(Cc3ccccc3)c3ccccc3[C@@]23C[C@@H](C(=O)OC)N(S(=O)(=O)c2ccc(C(F)(F)F)cc2)C3=N1 | 23.4% [at 10 µM] | 
O=C(O)C1CCCN(CCC=C(c2ccccc2)c2ccccc2)C1 (centres undefined) | -9.11% | 
CN(C)Cc1ccccc1C1(O)c2ccccc2CSc2ccccc21 (centres undefined) | -4.28% | 
N#C/C(=C\C1=C(N2CCOCC2)C(=C\c2ccccc2)/CC1)C(=O)Nc1ccccc1F | 6.74% [at 10 µM] | 
O=C1c2ccccc2NC(c2ccc(-c3cccc(Cl)c3)o2)N1O (centres undefined) | -70.6% [at 10 µM] | 
COc1cccc(CC(=O)N2CCc3nc(COc4ccccc4)c4c(c3C2)CO[C@@H](C)C4)c1 | 16.2% [at 10 µM] | 
C=CCNC(=O)c1ccc2c3n(nc2c1)-c1ccc(C)cc1CO3 | -15% [at 10 µM] | 
N#Cc1c(-c2ccc(F)cc2)nc(-c2ccccc2)[nH]c1=O | -15.7% | 
Cc1ccc(NC(=O)O[C@@H]2C(=O)c3cc(Br)ccc3O[C@H]2c2ccc3c(c2)OCO3)cc1Br | 18.1% | 
C=CC1=C2C=C(C3CC3)N(C(CO)CO)C=C2C(=O)C(C)(OC(=O)c2ccco2)C1=O (centres undefined) | -26.7% [at 10 µM] | 
O=C(CSc1ncnc2c1nnn2Cc1ccc(F)cc1)NC1CCCC1 |  | 1.26 µM (active)
C=C(C)C(=O)c1ccc(F)cc1 | -4.25% | 
COC(=O)CCCC1=CC2=CC(=O)C(C)(OC(=O)c3cccs3)C(=O)C2=CN1c1ccc(CO)cc1 (centres undefined) | -11% [at 10 µM] | 
O=C1OCCN1C(=O)[C@H]1[C@H](c2ccc(F)cc2)C(c2ccccc2)=NN1c1ccc(Br)cc1 | -121% [at 40.3 µM] | 
O=C(OCc1ccccc1)c1ccc(O)cc1 | 9.85% | 
CC(C)(C)NCC(O)COc1cccc2[nH]c(=O)[nH]c12 (centres undefined) | 14.7% | 
O=c1c(O)c(Br)ccc2c(Br)c(O)c(O)c(O)c12 | -29.5% | 
COC(=O)c1cc(NC(=O)CN2CCN(C(C)=O)CC2)cc(C(=O)OC)c1 | -18.4% | 
OCC(CO)NC1C[C@](O)(CO)[C@@H](O)[C@H](O)[C@H]1O (some centres undefined) | 43.4% | 
O=C(c1cc2ccccc2o1)N1CCN(Cc2ccccc2)CC1 | -59.7% | 

Structure (SMILES) | cytoprotection (ATP increase) | Potency
O=C(/C=C/c1cccc(F)c1)NC1CC1 | 25.8% | 
NCCC(=O)c1ccccc1N | -7.14% | 
COC(=O)C1=C(C(=O)OC)[C@@H]2Nc3ccccc3[C@@]23C[C@@H](C(=O)OC)N(S(=O)(=O)c2ccc([N+](=O)[O-])cc2)C3=N1 | 9.32% [at 10 µM] | 
COCCCNC(=O)Cn1cc(/C=C(\C#N)C(=O)N2CCN(c3ccccc3)CC2)c2ccccc21 | 1.65% [at 10 µM] | 
Cc1ccc(S(=O)(=O)N2CCC(=O)N([C@H](COCc3ccccc3)Cc3ccccc3)CC2)cc1 | -2.62% | 
COC(=O)C1=C(N)Oc2cc(C)[nH]c(=O)c2C1c1ccc(Cl)cc1 (centres undefined) | -1.17% [at 10 µM] | 
COC(=O)CSc1ccc2nnc(CCNS(=O)(=O)c3ccc(C)cc3)n2n1 | -3.13% | 
COc1ccc(-c2c(C)cc3oc(=O)cc(-c4ccccc4)c3c2C)cc1F | -61.8% | 
C[C@H]1Cc2c(COc3ccccc3)nc3c(c2CO1)CN(C(=O)NCc1ccco1)CC3 | 9.12% [at 10 µM] | 
COc1ccc(-c2nc3c(c4c2C[C@H](c2ccccc2)OC4)CN(C(=O)c2cccnc2)CC3)c(C)c1 | 27.4% [at 10 µM] | 
CC(C)[C@@H]1NC(=O)[C@H](Cc2ccccc2)NC(=O)[C@@H](CC(=O)O)NC(=O)CNC(=O)[C@H](CCCNC(=N)N)NC1=O | -24.7% | 
CC(=O)CC(c1ccccc1)C1C(=O)Oc2ccccc2C1=O (centres undefined) | 19% | 
O=C1C=C(c2ccccc2)CCC1 | 8.09% | 
FCOC(C(F)(F)F)C(F)(F)F | 32% | 
COc1ccc(NC(=S)NC2CCS(=O)(=O)C2)cc1 (centres undefined) | 2.72% [at 0.074 µM] | 
CCCCC/C=C\C/C=C\CCCCCCCCCC(=O)O | 27.2% | 
COc1ccc(C(C)=O)cc1CN1C(=O)NC2(CCCCC2C)C1=O (centres undefined) | -14.3% | 
COC(=O)CC1c2ccccc2C(Cc2ccc(OC)cc2)=C(C)N1C(=O)OC (centres undefined) | -4.91% [at 10 µM] | 
CCOC(=O)C1=C(C)c2ccccc2OC1(C)C(=O)OCC (centres undefined) | 11.4% | 
COCCNc1nc(-c2ccccc2)nc2c1oc1ccccc12 | 13.7% [at 10 µM] | 
Oc1ccc(Cl)c2c1CCC2 | 22.2% | 
COc1cccc([C@@H]2Oc3ccc(Br)cc3C(=O)[C@H]2OC(=O)NCc2ccc3c(c2)OCO3)c1 | -21.2% | 
